# Source: PubChem BioAssay
# HCMV inh: inhibitors of human cytomegalovirus. HFF cells, HCMV-luciferase reporter, 72 h; hits give low values. activity change, negative = inhibition, % at 57.5 µM. AID 1259415. 410,000 tested, 4.5% active; in the data active = activity change below about -60%; inconclusive = no clear call, values can overlap the other calls; inactive = above about -39%; also: % is scaled to controls: 0 for no effect and ±100 for the full control effect
#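 Two compound doses tested in HFFs infected with HCMV-luciferase, MOI 1 PFU/cell, 72 h at 37C. Lysate luminescence read with OneGlo; data normalized against buffer-only and 10uM Salinomycin inhibitor controls.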
# CHX counter: counter-screen hit for Shiga toxin inhibitors, cycloheximide | 300,000 tested, 12% active | max response, % | cell reporter, cycloheximide protein synthesis inhibition counterscreen; in the data active = max response mostly above about 13%, no sharp cut-off; inactive = mostly below about 14%; also: read at 38.3 µM for the half of the compounds with a filed dose; 0% is about no effect
# Pf growth 96h: P. falciparum growth inhibition at 96 hour, primary screen for plastid delayed-death inhibitors | P. falciparum luciferase reporter growth, 96 h | Potency, µM (top dose mostly 28.7 µM), inactives show at the highest dose activity change, negative = inhibition, actives largely listed as inhibitors | 320,000 tested, 6.9% active; also: potency is read from the fitted curve at half-maximal effect; % is scaled to controls: 0 for no effect and ±100 for the full control effect
#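 P. falciparum expressing integrated firefly luciferase, in erythrocytes at 2% hematocrit, 0.05% parasitemia, incubated with compounds 96 h at 37 C, 5% CO2. Growth inhibition read as loss of luminescence; two-generation exposure targets delayed-death apicoplast inhibitors.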
# Pf growth 48h: P. falciparum growth inhibition at 48 hours (one generation); P. falciparum luciferase growth in erythrocytes, 48 h; Potency, µM (doses to about 28.7 µM), for the others: at the highest dose activity change, negative = inhibition, actives largely listed as inhibitors; 310,000 tested, 5.9% active; AID 504832; also: potency is read from the fitted curve at half-maximal effect; % is scaled to controls: 0 for no effect and ±100 for the full control effect
#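 Luciferase-expressing parasites in RBCs, 2% Hct / 0.1% parasitemia final; RPMI 1640 + 0.5% Albumax; 37 C, 5% CO2, one generation; luminescence read-out, lower signal = inhibition.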
# Shiga toxin inh: inhibitors of Shiga toxin in Vero cells; Vero cells, Shiga toxin protein synthesis inhibition reporter; inhibition, % at 38.7 µM; 290,000 tested, 9.2% active; AID 2315; in the data active = inhibition mostly above about 28%, no sharp cut-off; inactive = mostly below about 43%; also: 0% is about no effect
# Active calls of the source: *; i = inactive; ? = inconclusive; . = not tested or not shown; + = active, no number; ! = repeats disagree. In the library only some 20% were active in any assay of this set; here they are far more common. Unless noted, calls follow the shape of the dose curve; as a rule, active = well fitted inhibition curve with a large enough effect; inconclusive = small, poorly fitted or top-dose-only effect, or another doubt; inactive = no such curve, though single readings can be large or run the other way.
SMILES,HCMV inh,CHX counter,Pf growth 96h,Pf growth 48h,Shiga toxin inh
COc1cc(C)ccc1OCc1cc(C(=O)N2C[C@H]3CC[C@H]2C3)no1,-22,21*,8%,4%,22
O=C(NNC(=O)c1ccc2ccccc2c1)c1cccc(Cl)c1,-13,.,.,.,.
O=C(O)C1CC=CCC1C(=O)Nc1ccccc1 (centres undefined),19,9,.,0%,37
CSCCC(NC(=O)OC(C)(C)C)C(=O)Oc1ccc2c(=O)c(-c3ccc4c(c3)OCCO4)coc2c1 (centres undefined),53,36*,?,402%,83*
C=CCc1ccc(OCc2ccc(C(=O)O)o2)c(OC)c1,180,56*,-2%,226%,87*
CC(C)C[C@@H](COCc1cccc(C(F)(F)F)c1)N1CCN(C(=O)c2ccc(C(F)(F)F)cc2)CCC1=O,0,.,.,.,.
Cn1cc(SCC(=O)Nc2ccc3c(c2)OCO3)c2ccccc21,17,3,?,.,11
CC(Sc1n[nH]c(=O)n1Cc1ccccc1)C(=O)NCC1CCCO1 (centres undefined),6,.,6%,4%,.
Cc1nc(SC(C)C(=O)Nc2ccccc2Cl)cc(-c2ccccc2)n1 (centres undefined),-70*,.,.,.,.
CCOc1ccc(CCNC(=O)C2CCCN2C(=O)OCc2ccccc2)cc1OCC (centres undefined),73,1,24%,-12%,20
Cc1ccc2cccc(NC(=O)C(C)Oc3ccc(Cl)cc3Cl)c2n1 (centres undefined),-23,.,.,.,.
CCCn1cc(SCC(=O)Nc2ccc3c(c2)OCO3)c2ccccc21,-65*,-1,10µM*,?,17
Cc1cc(N)n2nc(C)c(-c3ccccc3)c2n1,33,13*,82%,?,21
O=C(CCc1ccccc1)Nc1ccccc1C(=O)NCc1ccco1,33,-3,13µM*,?,9
COCCNC(=O)c1ccc(-c2csc(C)n2)cc1,119,23*,-1%,239%,89*
COc1ccc(C(=O)OCC(=O)NC(=O)NCc2ccccc2)cc1[N+](=O)[O-],0,.,-14%,5%,.
O=C(NCCc1ccc(Cl)cc1)Nc1ccc(F)cc1,-31,29*,-1%,15µM*,50
CC(=O)c1ccc(OCc2cc(C(=O)N3CC[C@@H]4CCCC[C@H]4C3)no2)cc1,42,75*,17%,0%,104*
OCC[C@H]1C[C@@H](O)[C@H](O)[C@@]2(CCCCO2)O1,-21,.,.,.,.
COc1ccc(C)cc1NS(=O)(=O)c1c(C(=O)N2CCCCCC2)c(C)n(C)c1C,3,.,.,.,.
CCc1ccc(NC(=O)CSC2=Nc3ccccc3C3=NC(CC(=O)NCc4ccccc4)C(=O)N23)cc1 (centres undefined),36,.,.,.,.
C#CCOCCOCCOCCNc1nc(N2CCN(C(=O)CCCCCCCCCCNC(=O)[C@@H](CCSC)n3cc(CCO)nn3)CC2)nc(N2CCN(C(=O)CCCCCCCCCCNC(=O)[C@H](CCSC)n3cc(CCO)nn3)CC2)n1,?,.,0.29µM*,0.33µM*,.
COc1ccc(Nc2nc3ccc(C)cc3nc2-n2nc(C)cc2C)cc1Cl,-5,.,.,.,.
O=C(Nc1ccc(F)cc1F)c1cc2nc3c(c(C(F)(F)F)n2n1)CCCC3,-32,26*,10µM*,129%,24
O=C1CCN(C(=O)CCCn2c(=O)oc3ccccc32)CC1,32,-4,5%,207%,30
SMILES,HCMV inh,CHX counter,Pf growth 96h,Pf growth 48h,Shiga toxin inh
COC(=O)C1=C(C)N(Cc2ccc(C(F)(F)F)cc2)C(=NCC2CC2)NC1c1cccc(Cl)c1 (centres undefined),-102*,.,.,.,.
S=c1[nH]nc(Cn2c(-c3ccccn3)nc3ccccc32)n1-c1ccc2c(c1)OCCO2,11,62*,?,44%,85*
Cc1nc(-c2ccc(F)cc2)c(CC(=O)N(C)CC(=O)Nc2cccc(F)c2)s1,-26,.,.,.,.
CC(C)CC(=O)N/C(N)=N/c1nc2ccccc2o1,10,51*,201%,292%,103*
CCn1c(C)nc2cc(N)ccc21,-39,35*,38%,28%,74
CSc1ccccc1C(=O)Nc1cc2c(cc1C(=O)O)OCCCO2,16,-3,-1%,1%,-4
O=C(OCN1C(=O)c2ccccc2C1=O)c1ccccc1,93,-4,5%,4%,-9
COc1ccc(Cn2cc(CN3CC(N4CCN(CCO)CC4)CS3(=O)=O)nn2)cc1 (centres undefined),-8,.,.,.,.
CCc1ccc(C(=O)c2cncc(Br)c2)cc1,-69*,35*,.,?,49*
c1nc(N2CCOCC2)c2c3c(sc2n1)CCCC3,-65*,-2,10%,?,-9
COc1ccc(/C=C/C(=O)Nc2ccccc2C(F)(F)F)cc1OC,4,-4,1%,-9%,-26
COc1ccc(CNC(=O)c2cc3c(=O)[nH]c4ccccc4c3n2C)cc1,?,-5,-23%,?,17
CC(=O)c1c(C)[nH]c(C(=O)OCc2c(F)cccc2Cl)c1C,-62*,8,22%,-16%,7
CN1CC(=O)N(C)c2ncn(Cc3ccccc3)c2C1=O,34,-3,8.3µM*,26%,8
COC(=O)[C@@H](N)Cc1ccc(O)c(O)c1,-16,.,9.5µM*!,?,.
O=C(Nc1ccc(CN2CCOCC2)cc1)c1cccc(-c2cc3ccccc3oc2=O)c1,34,9,-2%,?,32
O=C(COc1ccccc1)NCc1cccs1,-20,7,32%,?,28
CCOc1ccc(C(C)=O)cc1COC(=O)C(C)N=C1NS(=O)(=O)c2ccccc21 (centres undefined),-8,-7,-13%,-5%,-4
Nc1nc(-c2ccc([N+](=O)[O-])cc2)cs1,-79*,10,42%,41%,29
O=C(O)c1cccc(NC(=O)c2cccc(S(=O)(=O)N3CCCCC3)c2)c1,96,-3,?,240%,5
O=C(Nc1ccccc1)c1cnc(N2CCN(Cc3cccc(C(F)(F)F)c3)C2=O)o1,59,.,.,.,.
Cc1ccc(C(=O)NN=C2CCCCCC2)s1,?,47*,-22%,2%,59*
COc1ccc(SCCc2nnc(-c3ccccc3)o2)cc1,-98*,10,5%,9%,18
CCOc1ccc(C(=O)C(C)OC(=O)Cn2c(C)csc2=O)cc1 (centres undefined),-12,.,0%,-3%,.
CC(=O)c1cccc(NC(=O)CSc2nc3c(=O)n(C)c(=O)n(C)c3n2C)c1,50,.,.,.,.
SMILES,HCMV inh,CHX counter,Pf growth 96h,Pf growth 48h,Shiga toxin inh
CC[C@]12c3[nH]c4cc(CCC(=O)N(C)C)ccc4c3CCN1C(=O)[C@@H](CC(=O)NCCc1ccccn1)C[C@@H]2C(=O)N1CCN(C(=O)c2ccco2)CC1,27,.,.,.,.
COc1cccc(OCc2cc(C(=O)N3CCN(C)C(c4ccccc4)C3)no2)c1 (centres undefined),.,32*,?,2%,77*
NCCSC1CC(=O)N(c2ccc(F)cc2)C1=O (centres undefined),6,8.3*,9.3µM*,29%,30
COc1ccc(OCC(=O)Nc2nc3ccccc3[nH]2)cc1,92,22*,52%,.,38*
CCOc1ccc(OCCC(=O)OCC(=O)Nc2ccc(Cl)cn2)cc1,-20,.,30%,-1%,.
CCCCOc1ccc(C(=O)NCC(=O)NCC(c2cccs2)N2CCOCC2)cc1 (centres undefined),+,.,-12%,?,.
COc1ccc(OCCCC(=O)ON=C(N)c2ccccc2Cl)cc1,-8,.,8%,17%,.
COc1ccc(OC2CCN(S(=O)(=O)c3cccc(F)c3)CC2)cc1,-97*,36*,-9%,13%,81*
